ATXN2 expr inh – ATXN2 expression inhibition; HEK-293 ATXN2-luciferase reporter, luminescence, 24 h; Potency, µM (series often up to 57 µM), hits mostly inhibitors; 360,000 compounds, 0.72% hits; note: nearly all actives have a fitted effect of over 55% in size
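ATXN2-luciferase reporter cells (luciferase flanked by upstream and downstream ATXN2 gene portions) were treated 24 h at 37 °C with compounds at up to 57 uM. SteadyGlo luminescence gave expression; GF-AFC fluorescence gave viability.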
HepG2 tox-1 – kills HepG2 cells in TGF-b inhibitor counter-screen; HepG2 CAGA-GFP viability, ATP luminescence, 18 h; Potency, µM (top dose mostly 46.1 µM), most hits filed as cytotoxic; 410,000 compounds, 0.76% hits; AID 588856
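CellTiter-Glo luminescence gave cytotoxicity after 18 hours at 37 degrees C. The cells were HepG2 CAGA-GFP in 1% FBS DMEM, stimulated with 500 pg/mL TGF-beta after compound addition. %Activity was normalised to no-cell wells (complete cell-killing) and DMSO (no toxicity), and curves were fitted and classified.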
Giardia kill – kills Giardia lamblia. Giardia lamblia trophozoite viability. activity change, % at 7.66 µM, hits read low. 340,000 compounds, 0.15% hits. AID 540267; in the data active = activity change below about -80%; inconclusive = between about -30% and that limit;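 note: parasites exposed to compound for two days anaerobically before the ATP read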
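Luminescent ATP signal served as the viability read-out, measured 15-30 min after adding ATP detection reagent to trophozoites that had been incubated with compounds for 48 hrs at 37 deg C anaerobically at 100 cells/well.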
TGFb SMAD3 inh – blocks TGF-b signaling. 410,000 compounds, 1.2% hits. Potency, µM (series often up to 46.1 µM), actives largely listed as inhibitors. HepG2 CAGA-GFP TGF-b/SMAD3 reporter, GFP fluorescence, 18 h; TGF-beta stimulated, 500 pg/mL final. AID 588855; note: nearly all actives have a fitted effect of over 65% in size
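Cell-based qHTS in HEPG2 carrying a CAGA-GFP Smad reporter; compounds added before 500 pg/mL final TGF-beta, 18 h incubation at 37 degrees C, GFP fluorescence quantified per cell by imaging cytometry.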
S2 tox – reduces viability in counter-screen for ATXN expression inhibitors; Potency, µM (top dose mostly 56.7 µM), most hits filed as cytotoxic; AID 651635; 400,000 compounds, 0.49% hits; S2 cells (HEK-293 line with an ATXN2-luciferase reporter) viability, CellTiter-Fluor protease fluorescence, 24 h; note: nearly all actives have a fitted effect of over 40% in size
uPA generation – inhibitors of cell surface uPA generation; cell surface uPA generation assay, qHTS; Potency, µM (doses to about 38.3 µM), usual class: inhibitors; 330,000 compounds, 0.31% hits; AID 540303; active = well fitted inhibition curve with a large enough effect; inconclusive = small, poorly fitted or top-dose-only effect; inactive = no such curve, though single readings can be large or run the other way; tested in mouse RAW 264.7 cells; note: nearly all actives have a fitted effect of over 55% in size
TGFb CAGA inh – TGF-b pathway inhibition, cherry-pick retest; AID 720534; 1,600 compounds, 63% hits; Potency, µM (top dose mostly 46.1 µM), most hits filed as inhibitors; shares compounds with TGFb SMAD3 inh; HepG2 CAGA-GFP TGF-b reporter, GFP fluorescence, 18 h; cells stimulated with TGF-beta, 500 pg/mL; note: nearly all actives have a fitted effect of over 65% in size
HepG2 tox-2 – toxic to HepG2 cells in TGF-b counterscreen. HepG2 CAGA-GFP viability, ATP luminescence, 18 h; cells stimulated with TGF-beta, 500 pg/mL. 1,600 compounds, 27% hits. AID 720535. Potency, µM (highest dose often 46.1 µM), actives largely listed as inhibitors. shares compounds with TGFb SMAD3 inh; note: nearly all actives have a fitted effect of over 70% in size
CCL64 TGFb inh – blocks TGF-b signaling in CCL64 reporter cells. shares compounds with TGFb SMAD3 inh. CCL64 CAGA-GFP reporter, TGF-b stimulated, GFP fluorescence, 18 h. Potency, µM (highest dose often 46.1 µM), usual class: inhibitors. 1,600 compounds, 41% hits; note: nearly all actives have a fitted effect of over 65% in size
TGFb COP inh – TGF-b inhibition validated with COP promoter; shares compounds with TGFb SMAD3 inh; HepG2 COP-GFP TGF-b reporter, GFP fluorescence, 18 h; cells stimulated by added recombinant TGF-beta; Potency, µM (highest dose often 46.1 µM), hits mostly inhibitors; 1,600 compounds, 3% hits; note: nearly all actives have a fitted effect of over 70% in size
Numbers stand for hits; ! = not confirmed by another sample; [ ] = dose if it differs, or a comment. Shown are actives, neighbours in structure and some others; about 2.6% of the full set was active somewhere. Unless noted, calls come from the whole dose curve; as a rule, active = well fitted curve in the direction sought with a large enough effect; inconclusive = small, poorly fitted or top-dose-only effect, or another doubt; inactive = no such curve, though single readings can be large; an effect the other way counts as inactive or inconclusive.

Results for O=C(NC1CCCC1)c1ccc(CSc2nc3cccnc3n2Cc2ccccc2F)cc1 ?
ATXN2 expr inh: inconclusive; HepG2 tox-1: inactive; TGFb SMAD3 inh: inconclusive; S2 tox: inconclusive

What do the screens show for `COc1cc(O)c(C(CC(=O)N2CCCC2)c2cc(OC)c(OC)c(OC)c2)c(OC)c1` (stereo not given)?
ATXN2 expr inh: inactive; HepG2 tox-1: inactive; Giardia kill: inactive; TGFb SMAD3 inh: inactive; S2 tox: inactive; uPA generation: inactive; TGFb CAGA inh: inactive; HepG2 tox-2: inactive; CCL64 TGFb inh: inactive; TGFb COP inh: inactive

How did Cc1nn(-c2ccc(F)cc2)c(C)c1NS(=O)(=O)c1ccc2ccccc2c1 do in these assays?
ATXN2 expr inh: inconclusive; HepG2 tox-1: inactive; Giardia kill: inactive; TGFb SMAD3 inh: 10µM; S2 tox: inconclusive; uPA generation: inactive; TGFb CAGA inh: inconclusive; HepG2 tox-2: inconclusive; CCL64 TGFb inh: inconclusive; TGFb COP inh: inactive

How did CCOc1ccc(-c2ccc(SCC(=O)Nc3nnc(CC)s3)nn2)cc1 do in these assays?
ATXN2 expr inh: inactive; HepG2 tox-1: inactive; Giardia kill: inconclusive; TGFb SMAD3 inh: inactive; S2 tox: inactive; uPA generation: inactive

Results for COc1ccc2c(C#CCCO)c(-c3ccc(S(C)(=O)=O)cc3)sc2c1 ?
ATXN2 expr inh: inactive; HepG2 tox-1: inactive; Giardia kill: inactive; TGFb SMAD3 inh: inactive; S2 tox: inactive; uPA generation: inactive

Results for Cc1cc(CCCOc2c(C)cc(-c3noc(C(F)(F)F)n3)cc2C)on1 ?
ATXN2 expr inh: inactive; S2 tox: inactive

What do the screens show for `COc1ccc(C)cc1N=Nc1ccc(O)c2ncccc12`?
HepG2 tox-1: inactive; Giardia kill: inactive; TGFb SMAD3 inh: 7.08µM; S2 tox: inactive; uPA generation: 3.55µM; TGFb CAGA inh: 6.51µM; HepG2 tox-2: inactive; CCL64 TGFb inh: 2.31µM; TGFb COP inh: inactive

Results for O=C(C[n+]1ccncc1)c1ccc2ccccc2c1 ?
HepG2 tox-1: inactive; TGFb SMAD3 inh: inactive

How did CCn1c(/C=C/c2cc(Br)ccc2O)nc2ccccc2c1=O do in these assays?
ATXN2 expr inh: inconclusive; HepG2 tox-1: inactive; Giardia kill: inactive; TGFb SMAD3 inh: 10µM; S2 tox: inactive; uPA generation: inconclusive; TGFb CAGA inh: inconclusive; HepG2 tox-2: inconclusive; CCL64 TGFb inh: inactive; TGFb COP inh: inactive

Results for CN(C)CCNC(=O)c1cccc2[nH]c(-c3ccncc3)nc12 ?
ATXN2 expr inh: inconclusive; HepG2 tox-1: inactive; Giardia kill: inactive; TGFb SMAD3 inh: 10µM; S2 tox: inconclusive; uPA generation: inactive; TGFb CAGA inh: 16.4µM; HepG2 tox-2: 20.6µM; CCL64 TGFb inh: 13µM; TGFb COP inh: inactive

What do the screens show for `CC(=O)Nc1ccc(S(=O)(=O)N2CCN(CC(O)COc3ccc4ccccc4c3)CC2)cc1` (stereo not given)?
ATXN2 expr inh: inconclusive; HepG2 tox-1: inactive; Giardia kill: inactive; TGFb SMAD3 inh: inconclusive; S2 tox: inconclusive; uPA generation: inactive; TGFb CAGA inh: 26µM; HepG2 tox-2: inactive; CCL64 TGFb inh: inactive; TGFb COP inh: inactive

Results for CC(=NNC(=S)N1CCCC1)c1ccccn1 ?
HepG2 tox-1: inactive; TGFb SMAD3 inh: inconclusive; S2 tox: inconclusive; TGFb CAGA inh: inconclusive; HepG2 tox-2: inconclusive; CCL64 TGFb inh: inconclusive; TGFb COP inh: inactive

What do the screens show for `CCC1CN(Cc2cccn2-c2ccccn2)Cc2cc(OC)ccc2O1` (stereo not given)?
S2 tox: inactive

Results for CCOc1ccc(S(=O)(=O)N2CCN(CC(O)COc3cccc([N+](=O)[O-])c3)CC2)cc1 (stereo not given) ?
ATXN2 expr inh: inactive; HepG2 tox-1: inactive; Giardia kill: inactive; TGFb SMAD3 inh: inconclusive; S2 tox: inactive; TGFb CAGA inh: inconclusive; HepG2 tox-2: inactive; CCL64 TGFb inh: inconclusive; TGFb COP inh: inactive

How did Cc1ccc(Nc2nc(-c3ccncc3)nc3ccccc23)cc1 do in these assays?
ATXN2 expr inh: inconclusive; HepG2 tox-1: inactive; Giardia kill: inactive; TGFb SMAD3 inh: inactive; S2 tox: inactive; uPA generation: inactive; TGFb CAGA inh: inactive; HepG2 tox-2: inconclusive; CCL64 TGFb inh: inactive; TGFb COP inh: inactive

How did Cc1ccnc(NC(=O)CCCOc2cc(=O)n(C)c3ccccc23)c1 do in these assays?
ATXN2 expr inh: 1.26µM!; HepG2 tox-1: inactive; Giardia kill: inactive; TGFb SMAD3 inh: 2.24µM; S2 tox: inactive; uPA generation: inactive; TGFb CAGA inh: 5.8µM; HepG2 tox-2: 4.11µM; CCL64 TGFb inh: 25.9µM; TGFb COP inh: inactive

What do the screens show for `Cc1c(/C=C/c2ccnc3ccccc23)ccc(N(C)C)c1C`?
HepG2 tox-1: inactive; TGFb SMAD3 inh: inconclusive

What do the screens show for `CCOc1ccc2nc3cc(NCc4ccc(OC)cc4)ccc3c(N)c2c1`?
HepG2 tox-1: 10µM; Giardia kill: inactive; TGFb SMAD3 inh: 7.9µM; S2 tox: inactive; uPA generation: inactive; TGFb CAGA inh: 3.3µM; HepG2 tox-2: 7.3µM; CCL64 TGFb inh: inconclusive; TGFb COP inh: inactive

What do the screens show for `C(=N\Nc1nc2ccccc2[nH]1)/c1ccc2c(c1)OCCO2`?
HepG2 tox-1: inactive; Giardia kill: inactive; TGFb SMAD3 inh: inconclusive; S2 tox: inactive; uPA generation: inconclusive

How did C[C@]12c3[nH]c4ccc(Cl)cc4c3CCN1C(=O)[C@@H](CC(=O)NCc1cccc(C(F)(F)F)c1)C[C@@H]2C(=O)N1CCOCC1 do in these assays?
ATXN2 expr inh: inconclusive; HepG2 tox-1: inactive; Giardia kill: inactive; TGFb SMAD3 inh: 10µM; uPA generation: inconclusive; TGFb CAGA inh: 16µM; HepG2 tox-2: inactive; CCL64 TGFb inh: 15µM; TGFb COP inh: inactive

How did O=C(Nc1cccc(C(F)(F)F)c1)C1CCN(S(=O)(=O)c2ccc(N3CCCC3=O)cc2)CC1 do in these assays?
ATXN2 expr inh: inconclusive; HepG2 tox-1: inactive; Giardia kill: inactive; TGFb SMAD3 inh: inconclusive; S2 tox: inactive; uPA generation: inconclusive

How did CCCNC(=O)c1ccc2c(=O)c(O)c(-c3ccc(Cl)c([N+](=O)[O-])c3)[nH]c2c1 do in these assays?
ATXN2 expr inh: inactive; HepG2 tox-1: inactive; Giardia kill: inactive; TGFb SMAD3 inh: 7.1µM; S2 tox: inconclusive; uPA generation: inconclusive; TGFb CAGA inh: 5.2µM; HepG2 tox-2: inconclusive; CCL64 TGFb inh: 6.5µM; TGFb COP inh: inactive

Screening data as filed in PubChem BioAssay.
